# From PubChem BioAssay
# Active and inactive are the calls of the source. Unless noted, no rule for the calls is given here.
# Columns and labels:
# [1] = compound effects on lung adenocarcinoma cell viability – A549, calcein-AM fluorescence, 48 h, basal, profiling panel (AID 1162); details: higher = more signal; also: test concentration not given here
# [2] = compound effects on differentiated 3T3-L1 adipocyte viability – cell-based, 3T3-L1 adipocytes, calcein-AM fluorescence, 48 h, basal, profiling panel (AID 1163); details: 3T3-L1 adipocytes viability, higher = more signal; also: test concentration not given here
# [3] = compound effects on hepatocellular carcinoma cell viability – HepG2, calcein-AM fluorescence, 48 h, basal, profiling panel (AID 1164); details: higher = more signal; also: test concentration not given here
# [4] = compound effects on multiple myeloma cell viability – MM1S, calcein-AM fluorescence, 48 h, basal, profiling panel (AID 1165); details: higher = more signal;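 also: viability of MM1S multiple myeloma cells under basal unstimulated conditions; test concentration not given here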
# [5] = calcein-AM signal in unstimulated myeloma cells – cell-based, calcein-AM fluorescence, 48 h, PK04 Diversity Set, profiling panel (AID 1166); details: RPMI8226 myeloma viability, higher = more signal;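 also: cells grown under basal conditions without added stimulus; test concentration not given here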
# [6] = JC-1 mitochondrial signal, unstimulated HepG2 cells – cell-based, JC-1 fluorescence, 24 h, 100 nL compound, profiling panel (AID 1167); details: HepG2 mitochondrial potential, higher = more signal; also: test concentration not given here
# [7] = JC-1 mitochondrial signal, unstimulated adipocytes – cell-based, JC-1 fluorescence, 3T3-L1 adipocytes, 24 h, 100 nL compound, profiling panel (AID 1168); details: JC-1 mitochondrial fluorescence, higher = more signal, called active from +8 up or from −8 down; also: test concentration not given here
# [8] = JC-1 mitochondrial signal, unstimulated myeloma cells – cell-based, JC-1 fluorescence, RPMI8226, 24 h, 100 nL compound, profiling panel (AID 1169); details: JC-1 mitochondrial potential fluorescence, higher = more signal; also: test concentration not given here
# [9] = JC-1 mitochondrial signal, unstimulated MM1S myeloma – cell-based, JC-1 fluorescence, 24 h, 100 nL compound, profiling panel (AID 1170); details: MM1S mitochondrial potential, higher = more signal; also: test concentration not given here
# [10] = resazurin metabolic signal in A549 cells – cell-based, resazurin fluorescence, 24 h, PK04 Diversity Set, profiling panel (AID 1171); details: A549 viability, higher = more signal, called active from +8 up or from −8 down; also: test concentration not given here
# [11] = resazurin metabolic signal in HepG2 cells – cell-based, resazurin fluorescence, 24 h, PK04 Diversity Set, profiling panel (AID 1172); details: HepG2 viability, higher = more signal; also: test concentration not given here
# [12] = budding yeast growth changes without added modifier – OD600, strain BY4716, 24 h, basal condition, primary screen (AID 1173); details: S. cerevisiae BY4716 growth, OD600, 24 h; higher = more signal, called active from +8 up or from −8 down
# [13] = viability profiling in MM1S myeloma cells – cell-based, resazurin fluorescence, basal, 24 h, PK04 Diversity Set, profiling panel (AID 1174); details: higher = more signal, called active from +8 up or from −8 down; also: test concentration not given here
# [14] = target: Dihydroorotate dehydrogenase (quinone), mitochondrial (Plasmodium falciparum (isolate 3D7)) (UniProt Q08210); assay: inhibition of P. falciparum DHODH – biochemical, C-terminal His tag, absorbance 600 nm, primary screen (AID 1175); details: PfDHODH enzyme, DCIP absorbance 600 nm; higher = more signal, called active from +8 up or from −8 down;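 also: recombinant parasite enzyme with a five histidine tag at its C terminus; test concentration not given here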
# Sequence of Dihydroorotate dehydrogenase (quinone), mitochondrial (Plasmodium falciparum (isolate 3D7)) (Q08210 whole entry, looked up): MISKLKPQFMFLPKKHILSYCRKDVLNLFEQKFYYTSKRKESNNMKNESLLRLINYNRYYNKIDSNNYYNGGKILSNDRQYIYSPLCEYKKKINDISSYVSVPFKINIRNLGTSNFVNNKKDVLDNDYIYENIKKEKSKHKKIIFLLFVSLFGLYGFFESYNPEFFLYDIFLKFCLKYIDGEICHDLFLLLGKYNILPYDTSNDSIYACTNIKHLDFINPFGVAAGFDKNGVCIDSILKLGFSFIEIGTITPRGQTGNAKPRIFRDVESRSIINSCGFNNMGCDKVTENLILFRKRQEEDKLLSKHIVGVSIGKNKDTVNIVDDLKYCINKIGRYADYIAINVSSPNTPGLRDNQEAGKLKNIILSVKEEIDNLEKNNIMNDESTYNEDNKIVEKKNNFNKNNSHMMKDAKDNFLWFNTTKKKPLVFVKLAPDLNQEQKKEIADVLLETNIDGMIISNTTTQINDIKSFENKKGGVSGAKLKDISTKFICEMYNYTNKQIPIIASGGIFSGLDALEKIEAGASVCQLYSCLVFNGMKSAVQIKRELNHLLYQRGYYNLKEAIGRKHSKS
# [15] = inhibition of PAO1 biofilm formation – strain PAO1, LB-PBS medium, absorbance 600 nm, primary screen (AID 1176); also: test concentration not given here; details: P. aeruginosa PAO1 growth/biofilm, A600, 12 h; higher = more signal
# [16] = growth modulation of vineyard yeast isolate – strain RM11-1a, OD600, basal, 24 h, primary screen (AID 1177);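 also: cultures grown under basal conditions with no added stressor; test concentration not given here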; details: S. cerevisiae RM11-1a growth, OD600, 24 h; higher = more signal, called active from +8 up or from −8 down
# [17] = growth of efflux-deficient E. coli DRC39 – strain DRC39, OD650, 24 h, E. coli filamentation inducers, primary screen (AID 1178);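 also: growth measured as culture turbidity by optical density at 650 nm; test concentration not given here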; details: E. coli DRC39 acrAB, higher = more signal, called active from +8 up or from −8 down
# [18] = growth of efflux-deficient E. coli DRC39 – strain DRC39, OD650, 48 h, E. coli filamentation inducers, primary screen (AID 1179);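 also: screen aims at cell division blockers that make cells filament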; details: E. coli DRC39 delta-acrAB growth, higher = more signal, called active from +8 up or from −8 down
# [19] = viability profiling in RPMI8226 myeloma cells – cell-based, resazurin fluorescence, basal, 24 h, PK04 Diversity Set, profiling panel (AID 1180); details: higher = more signal;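 also: RPMI8826 multiple myeloma cell line at 5000 cells per well; test concentration not given here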
# [20] = target: E3 ubiquitin-protein ligase XIAP (Homo sapiens) (UniProt P98170); assay: small molecules binding XIAP protein – biophysical, small-molecule microarray, fluorescence 635 nm, primary screen (AID 1181); details: higher = more signal;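 also: score merges 667 nm emission and signal to noise over triplicate slides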
# Sequence of E3 ubiquitin-protein ligase XIAP (Homo sapiens) (P98170 whole entry, looked up): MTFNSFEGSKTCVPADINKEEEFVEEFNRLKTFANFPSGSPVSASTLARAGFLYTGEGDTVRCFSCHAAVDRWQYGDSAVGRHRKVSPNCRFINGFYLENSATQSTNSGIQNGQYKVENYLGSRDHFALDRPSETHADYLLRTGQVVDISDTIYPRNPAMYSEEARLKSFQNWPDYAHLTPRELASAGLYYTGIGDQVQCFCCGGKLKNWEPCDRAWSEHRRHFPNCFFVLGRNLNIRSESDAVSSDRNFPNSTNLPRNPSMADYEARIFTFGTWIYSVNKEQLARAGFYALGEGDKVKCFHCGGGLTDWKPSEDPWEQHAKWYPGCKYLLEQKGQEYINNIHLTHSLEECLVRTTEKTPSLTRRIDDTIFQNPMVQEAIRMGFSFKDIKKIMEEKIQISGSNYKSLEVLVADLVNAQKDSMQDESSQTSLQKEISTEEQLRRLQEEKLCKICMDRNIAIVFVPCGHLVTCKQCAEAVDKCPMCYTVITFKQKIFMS
Compound,z-score [1],z-score [2],z-score [3],z-score [4],z-score [5],z-score [6],z-score [7],z-score [8],z-score [9],z-score [10],z-score [11],z-score [12],z-score [13],composite z-score [14],z-score [15],z-score [16],z-score [17],z-score [18],z-score [19],composite z-score [20]
O=C1[C@]2(CO)C=C(Br)[C@@H](C[C@@H]2c2ccccc2)[C@@]12CO2,-0.425,0.364,-0.421,-2.22,-2.68,-1.66,-0.435 (inactive),0.278,-1.14,0.359 (inactive),1.09,-4.57 (inactive),-0.0768 (inactive),-0.172 (inactive),-0.884 (inactive),0.184 (inactive),0.613 (inactive),0.585 (inactive),-0.333,-0.102
CC(C)C[C@@H]1NC(=O)[C@H]2C[C@@H](C(=O)NCCCCCCNC(=O)CS)[C@@H](c3cccc(OCCO)c3)N2C1=O,0.0674,0.466,0.696,0.118,-0.0467,-0.569,0.844 (inactive),-0.404,-0.343,0.0056 (inactive),0.808,-0.632 (inactive),0.259 (inactive),-0.625 (inactive),-0.145 (inactive),0.652 (inactive),0.941 (inactive),1.08 (inactive),-0.258,0.356
O=C1OCCC/C=C\[C@H]2OC34C=CCN(Cn5nnc6ccccc65)C(=O)[C@H]3N(CCCCCO)C(=O)[C@@H]4C12 (stereo not given in full),-0.452,1.05,-1.02,-0.496,0.424,0.19,0.0884 (inactive),-0.212,0.37,0.0684 (inactive),0.502,-0.419 (inactive),0.812 (inactive),-1.01 (inactive),0.193 (inactive),-0.564 (inactive),0.376 (inactive),-0.0083 (inactive),0.692,0.178
CC(C)N1CC=CC23O[C@@H]4C=CCOC(=O)[C@@H]4[C@H]2C(=O)N(CCO)[C@@H]3C1=O (stereo not given in full),-0.237,0.253,-0.166,1.07,-0.761,-0.38,0.0611 (inactive),0.223,-0.797,0.336 (inactive),0.545,0.684 (inactive),0.813 (inactive),-1.12 (inactive),0.0683 (inactive),0.445 (inactive),0.173 (inactive),0.0539 (inactive),0.393,0.0368
CCOC(=O)[C@H]1C/C=C/C[C@H](C(=O)OCC)C(=O)O[C@H]2[C@@H](OC)O[C@H](CO)[C@@H](OC(=O)Nc3ccc4c(c3)OCO4)[C@@H]2OC1=O,-2.58,-0.256,-5,-3.35,-4.14,-3.1,1.56 (inactive),-0.975,-1.75,-5 (inactive),-4.19,0.273 (inactive),-6.98 (inactive),0.0446 (inactive),1.2 (inactive),1.06 (inactive),1.03 (inactive),1.53 (inactive),-6.84,-0.102
Cc1ccccc1C(O)C1C=CC2C(=O)N(C)C(=O)C2N1N1CCCCC1 (stereo not given),-0.578,-1.18,-0.979,-0.587,-0.436,-1.64,-1.01 (inactive),0.207,0.201,-0.464 (inactive),-0.424,0.492 (inactive),-1.24 (inactive),-0.318 (inactive),0.723 (inactive),-0.252 (inactive),-0.751 (inactive),-0.495 (inactive),-1.64,0.124
CC(C)N1C(=O)C[C@@](C(=O)NCc2ccccc2)(c2ccc([N+](=O)[O-])cc2)[C@H]1c1ccc(CO)cc1,-0.508,-0.749,-0.113,-0.0234,-0.0746,0.924,1.08 (inactive),-0.744,0.301,0.0885 (inactive),0.222,-0.228 (inactive),0.0372 (inactive),0.41 (inactive),-0.0528 (inactive),0.131 (inactive),0.531 (inactive),1.23 (inactive),1.26,-0.0543
O=C1O[C@H](c2ccccc2)[C@H](c2ccccc2)N2[C@H]1[C@@H](C(=O)N1CCN(c3ncccn3)CC1)[C@]1(C(=O)Nc3ccccc31)[C@H]2c1ccc(OCCO)cc1,0.404,1.35,0.121,0.0498,-2.17,-0.592,1.53 (inactive),-1.16,-0.537,1.18 (inactive),1.42,1.4 (inactive),0.792 (inactive),1.12 (inactive),1.55 (inactive),1.81 (inactive),0.774 (inactive),0.0049 (inactive),0.368,0.109
COCCOC(=O)N1C(=O)[C@@]2(c3cc(C#CCNC(N)=O)ccc31)[C@H](C(=O)N1CCc3cc(OC)c(OC)cc3C1)[C@H]1C(=O)O[C@H](c3ccccc3)[C@H](c3ccccc3)N1[C@@H]2c1ccc(OCCO)cc1,-0.21,0.743,-0.0192,0.128,0.115,-0.691,1.66 (inactive),-0.468,-0.864,0.0245 (inactive),0.631,2.28 (inactive),0.761 (inactive),-0.232 (inactive),1.92 (inactive),2.97 (inactive),0.987 (inactive),0.781 (inactive),0.856,0.122
CCCN1C(=O)[C@@]2(CCC(=O)OC(C)(C)C)N=C(c3ccc(OCCCO)cc3)O[C@H]2c2ccccc21,-1.32,1.24,-2.09,-3.47,-4.43,0.6,2.43 (inactive),-1.26,-0.421,-0.778 (inactive),0.803,-1 (inactive),-1.86 (inactive),-0.0393 (inactive),0.717 (inactive),0.992 (inactive),0.923 (inactive),0.178 (inactive),-3.16,0.0223
C=C[C@H](COC(C)=O)N(Cc1ccc(OC(C)=O)c(OC)c1)S(=O)(=O)c1ccc(Br)cc1,1.18,0.139,0.285,0.594,0.394,0.43,1.19 (inactive),0.825,-0.886,0.353 (inactive),0.203,-0.533 (inactive),0.427 (inactive),-1.24 (inactive),-0.152 (inactive),0.318 (inactive),1.65 (inactive),2.5 (inactive),0.798,-0.162
O=C1N(CCS(=O)(=O)c2ccccc2)Cc2ccccc2[C@H]2OC(c3ccc(OCCCO)cc3)=N[C@@]12CCS(=O)(=O)c1ccccc1,1.02,1.46,1.19,0.222,0.117,0.0737,0.557 (inactive),-0.81,-0.848,0.908 (inactive),0.759,1.83 (inactive),0.935 (inactive),-0.796 (inactive),0.0533 (inactive),3.07 (inactive),1.69 (inactive),1.09 (inactive),-0.124,-0.15
[N-]=[N+]=Nc1ccccc1[C@H]1OC(c2ccc(OCCCO)cc2)=N[C@@]1(CCS(=O)(=O)c1ccccc1)C(=O)O,0.318,1.69,-0.0825,-1.42,0.682,-3.45,-1.65 (inactive),0.0104,-0.0976,0.315 (inactive),0.181,-1.65 (inactive),0.169 (inactive),0.737 (inactive),-0.319 (inactive),-0.0777 (inactive),2.08 (inactive),0.499 (inactive),0.438,0.143
[N-]=[N+]=NCc1ccccc1C[C@]1(C(=O)O)N=C(c2ccc(OCCCO)cc2)O[C@H]1c1ccccc1CN=[N+]=[N-],-0.437,0.368,-0.302,-0.966,-1.53,-2.38,-1.4 (inactive),-0.789,0.432,1.17 (inactive),0.924,-3.5 (inactive),0.349 (inactive),-2.16 (inactive),0.563 (inactive),-1.05 (inactive),0.279 (inactive),-0.717 (inactive),-0.0479,-0.139
CC(=O)NCCCC[C@@H]1NC(=O)[C@H]2C[C@@H](C(=O)NCCCCCC[N+](C)(C)C)[C@@H](c3cccc(OCCO)c3)N2C1=O,-0.144,1.14,-0.827,0.385,-0.418,-1.44,0.326 (inactive),-0.135,-0.872,0.925 (inactive),1.04,-0.458 (inactive),0.56 (inactive),-1.75 (inactive),3.45 (inactive),-0.718 (inactive),-0.47 (inactive),-0.711 (inactive),0.0647,0.0871
CCOC(=O)C1=CC[C@@H](c2ccccc2)N(S(=O)(=O)c2ccc(C)cc2)[C@H]1C(=O)OCC,-0.613,-0.467,-0.111,0.884,0.0651,3,0.252 (inactive),-0.619,-1.24,0.706 (inactive),-0.0229,1.45 (inactive),-0.424 (inactive),-0.103 (inactive),-0.0196 (inactive),0.482 (inactive),-0.0018 (inactive),0.237 (inactive),-0.904,-0.052
